Measured values from the supplement of paper PMC10849652.
About 7,900 targets were measured; listed, in parts, are those with a hit and a random draw of the rest. About 0.6% of all pairs of compound and target were hits. A number with no mark means an inactive call.

Legend:
Experiment in all cases: log2 fold change, soluble protein after heating vs DMSO (PISA); higher = thermal stabilisation; K562 cells, 10 uM, 30 min; active = over 0.2 and 3.5 SD of the protein, either way, in both replicates (recomputed)
[1] = compound: CC1=C(C=C(C=C1)NC(=O)C2=CC(=CC=C2)C(C)(C)C#N)NC3=CC4=C(C=C3)N=CN(C4=O)C
Method in brief: (§1)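 Thermal stability values are relative to control samples and come from duplicates. They are expressed as log2 fold changes. For measurement, K562 cells (2×10^6 cells/mL) received 10 μM compound for 30 min, and aliquots were heated for 3 min over 48°C-58°C, pooled, and extracted at 4°C in PBS with 0.5% NP-40. Soluble protein, the supernatant after 21,000xg for 90 min, was quantified by TMTpro 16plex LC-MS/MS with equalised channel sums.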

[2] = compound: CC1=C(C=C(C=C1)NC(=O)C2=CC(=CC=C2)N(C)C)NC(=O)C3=CC=C(C=C3)O
Method in brief: as §1

[3] = compound: CC1=CC=C(C=C1)SC2=C3C=C(SC3=CN=C2)C(=O)N
Method in brief: as §1

[4] = compound: CC1=NC(=CC=C1)C2=C(N=C(N2)C(C)(C)C)C3=CC4=NC=CN=C4C=C3
Method in brief: as §1

Nexturastat A = compound: CCCCN(Cc1ccc(C(=O)NO)cc1)C(=O)Nc1ccccc1 [Nexturastat A]
Method in brief: as §1

vemurafenib = compound: CCCS(=O)(=O)Nc1ccc(F)c(C(=O)c2c[nH]c3ncc(-c4ccc(Cl)cc4)cc23)c1F [vemurafenib]
Method in brief: as §1

[5] = compound: CCCS(=O)(=O)Nc1ccc(F)c(C(=O)c2c[nH]c3ncc(Cl)cc23)c1F
Method in brief: as §1

[6] = compound: CCCc1cc(C)[nH]c(=O)c1CNC(=O)c1cc(-c2ccnc(N3CCN(C)CC3)c2)cc2c1cnn2C(C)C
Method in brief: as §1

givinostat = compound: CCN(CC)Cc1ccc2cc(COC(=O)Nc3ccc(C(=O)NO)cc3)ccc2c1 [givinostat]
Method in brief: as §1

barasertib = compound: CCN(CCCOc1ccc2c(Nc3cc(CC(=O)Nc4cccc(F)c4)[nH]n3)ncnc2c1)CCOP(=O)(O)O [barasertib]
Method in brief: as §1

Chain of UniProt P05937 (P05937 whole entry, looked up): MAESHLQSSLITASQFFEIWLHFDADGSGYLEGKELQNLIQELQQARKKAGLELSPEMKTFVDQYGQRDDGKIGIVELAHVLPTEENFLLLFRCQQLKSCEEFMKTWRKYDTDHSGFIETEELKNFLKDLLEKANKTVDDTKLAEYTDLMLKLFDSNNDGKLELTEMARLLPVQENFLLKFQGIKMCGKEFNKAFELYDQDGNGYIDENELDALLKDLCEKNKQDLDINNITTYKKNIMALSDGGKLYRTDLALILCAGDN
Chain of UniProt O15182 (O15182 whole entry, looked up): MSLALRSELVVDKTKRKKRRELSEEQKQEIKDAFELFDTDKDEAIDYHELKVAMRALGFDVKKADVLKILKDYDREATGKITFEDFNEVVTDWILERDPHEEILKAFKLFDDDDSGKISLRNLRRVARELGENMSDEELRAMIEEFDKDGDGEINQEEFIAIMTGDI
Chain of UniProt O75122 (O75122 whole entry, looked up): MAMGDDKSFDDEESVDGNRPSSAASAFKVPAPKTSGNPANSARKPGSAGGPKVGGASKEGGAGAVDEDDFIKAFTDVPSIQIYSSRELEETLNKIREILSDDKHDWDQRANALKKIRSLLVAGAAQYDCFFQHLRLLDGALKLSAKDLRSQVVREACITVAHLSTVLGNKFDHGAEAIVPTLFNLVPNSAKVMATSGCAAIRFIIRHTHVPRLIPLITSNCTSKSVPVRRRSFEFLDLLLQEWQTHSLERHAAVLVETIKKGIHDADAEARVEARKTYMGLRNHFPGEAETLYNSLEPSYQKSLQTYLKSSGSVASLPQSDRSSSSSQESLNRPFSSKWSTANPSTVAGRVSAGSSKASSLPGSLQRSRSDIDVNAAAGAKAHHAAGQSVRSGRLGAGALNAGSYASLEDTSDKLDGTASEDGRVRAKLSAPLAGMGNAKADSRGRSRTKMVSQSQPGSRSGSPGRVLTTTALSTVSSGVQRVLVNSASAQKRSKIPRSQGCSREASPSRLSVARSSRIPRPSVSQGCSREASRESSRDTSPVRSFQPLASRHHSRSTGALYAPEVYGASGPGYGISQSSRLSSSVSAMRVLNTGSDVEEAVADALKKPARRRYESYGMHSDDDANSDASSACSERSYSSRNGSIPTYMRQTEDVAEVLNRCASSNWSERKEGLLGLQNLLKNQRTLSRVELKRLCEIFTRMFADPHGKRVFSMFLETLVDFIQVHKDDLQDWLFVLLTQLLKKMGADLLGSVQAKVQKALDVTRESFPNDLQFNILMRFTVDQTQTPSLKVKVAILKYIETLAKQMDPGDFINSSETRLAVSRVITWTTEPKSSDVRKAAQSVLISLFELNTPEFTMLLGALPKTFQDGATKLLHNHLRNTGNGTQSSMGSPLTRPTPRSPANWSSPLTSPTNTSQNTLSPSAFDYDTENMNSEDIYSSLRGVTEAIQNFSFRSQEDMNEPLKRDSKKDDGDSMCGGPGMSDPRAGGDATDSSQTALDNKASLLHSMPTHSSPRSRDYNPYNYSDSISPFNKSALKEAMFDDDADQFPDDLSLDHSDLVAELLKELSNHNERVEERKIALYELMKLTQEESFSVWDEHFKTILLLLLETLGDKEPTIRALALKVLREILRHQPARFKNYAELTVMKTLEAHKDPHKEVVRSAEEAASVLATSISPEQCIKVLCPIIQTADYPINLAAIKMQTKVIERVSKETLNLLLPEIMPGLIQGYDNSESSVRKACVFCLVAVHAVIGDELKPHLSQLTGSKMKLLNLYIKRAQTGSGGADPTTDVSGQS
Chain of UniProt Q8N4Q1 (Q8N4Q1 whole entry, looked up): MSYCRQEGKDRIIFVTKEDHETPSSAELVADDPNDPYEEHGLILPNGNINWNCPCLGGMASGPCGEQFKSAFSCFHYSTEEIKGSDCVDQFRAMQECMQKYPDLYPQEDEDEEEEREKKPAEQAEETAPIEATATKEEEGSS
Chain of UniProt Q9UIV1 (Q9UIV1 whole entry, looked up): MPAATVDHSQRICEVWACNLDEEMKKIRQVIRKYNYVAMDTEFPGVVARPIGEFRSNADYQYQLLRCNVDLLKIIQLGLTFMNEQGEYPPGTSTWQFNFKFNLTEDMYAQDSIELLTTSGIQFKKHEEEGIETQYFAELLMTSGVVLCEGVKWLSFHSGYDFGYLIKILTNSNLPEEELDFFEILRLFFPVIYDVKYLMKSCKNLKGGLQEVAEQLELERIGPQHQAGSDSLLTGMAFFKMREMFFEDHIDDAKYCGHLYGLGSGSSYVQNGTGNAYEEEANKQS
Chain of UniProt A6NHX0 (A6NHX0 whole entry, looked up): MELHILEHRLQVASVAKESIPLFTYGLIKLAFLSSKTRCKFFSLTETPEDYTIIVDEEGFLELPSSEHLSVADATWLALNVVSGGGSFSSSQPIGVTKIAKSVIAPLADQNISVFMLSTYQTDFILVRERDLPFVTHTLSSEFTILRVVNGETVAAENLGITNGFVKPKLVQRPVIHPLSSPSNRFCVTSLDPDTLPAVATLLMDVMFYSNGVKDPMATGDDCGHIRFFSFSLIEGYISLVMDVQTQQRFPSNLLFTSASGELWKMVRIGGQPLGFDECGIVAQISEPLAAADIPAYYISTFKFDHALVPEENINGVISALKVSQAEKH
Chain of UniProt Q12873 (Q12873 whole entry, looked up): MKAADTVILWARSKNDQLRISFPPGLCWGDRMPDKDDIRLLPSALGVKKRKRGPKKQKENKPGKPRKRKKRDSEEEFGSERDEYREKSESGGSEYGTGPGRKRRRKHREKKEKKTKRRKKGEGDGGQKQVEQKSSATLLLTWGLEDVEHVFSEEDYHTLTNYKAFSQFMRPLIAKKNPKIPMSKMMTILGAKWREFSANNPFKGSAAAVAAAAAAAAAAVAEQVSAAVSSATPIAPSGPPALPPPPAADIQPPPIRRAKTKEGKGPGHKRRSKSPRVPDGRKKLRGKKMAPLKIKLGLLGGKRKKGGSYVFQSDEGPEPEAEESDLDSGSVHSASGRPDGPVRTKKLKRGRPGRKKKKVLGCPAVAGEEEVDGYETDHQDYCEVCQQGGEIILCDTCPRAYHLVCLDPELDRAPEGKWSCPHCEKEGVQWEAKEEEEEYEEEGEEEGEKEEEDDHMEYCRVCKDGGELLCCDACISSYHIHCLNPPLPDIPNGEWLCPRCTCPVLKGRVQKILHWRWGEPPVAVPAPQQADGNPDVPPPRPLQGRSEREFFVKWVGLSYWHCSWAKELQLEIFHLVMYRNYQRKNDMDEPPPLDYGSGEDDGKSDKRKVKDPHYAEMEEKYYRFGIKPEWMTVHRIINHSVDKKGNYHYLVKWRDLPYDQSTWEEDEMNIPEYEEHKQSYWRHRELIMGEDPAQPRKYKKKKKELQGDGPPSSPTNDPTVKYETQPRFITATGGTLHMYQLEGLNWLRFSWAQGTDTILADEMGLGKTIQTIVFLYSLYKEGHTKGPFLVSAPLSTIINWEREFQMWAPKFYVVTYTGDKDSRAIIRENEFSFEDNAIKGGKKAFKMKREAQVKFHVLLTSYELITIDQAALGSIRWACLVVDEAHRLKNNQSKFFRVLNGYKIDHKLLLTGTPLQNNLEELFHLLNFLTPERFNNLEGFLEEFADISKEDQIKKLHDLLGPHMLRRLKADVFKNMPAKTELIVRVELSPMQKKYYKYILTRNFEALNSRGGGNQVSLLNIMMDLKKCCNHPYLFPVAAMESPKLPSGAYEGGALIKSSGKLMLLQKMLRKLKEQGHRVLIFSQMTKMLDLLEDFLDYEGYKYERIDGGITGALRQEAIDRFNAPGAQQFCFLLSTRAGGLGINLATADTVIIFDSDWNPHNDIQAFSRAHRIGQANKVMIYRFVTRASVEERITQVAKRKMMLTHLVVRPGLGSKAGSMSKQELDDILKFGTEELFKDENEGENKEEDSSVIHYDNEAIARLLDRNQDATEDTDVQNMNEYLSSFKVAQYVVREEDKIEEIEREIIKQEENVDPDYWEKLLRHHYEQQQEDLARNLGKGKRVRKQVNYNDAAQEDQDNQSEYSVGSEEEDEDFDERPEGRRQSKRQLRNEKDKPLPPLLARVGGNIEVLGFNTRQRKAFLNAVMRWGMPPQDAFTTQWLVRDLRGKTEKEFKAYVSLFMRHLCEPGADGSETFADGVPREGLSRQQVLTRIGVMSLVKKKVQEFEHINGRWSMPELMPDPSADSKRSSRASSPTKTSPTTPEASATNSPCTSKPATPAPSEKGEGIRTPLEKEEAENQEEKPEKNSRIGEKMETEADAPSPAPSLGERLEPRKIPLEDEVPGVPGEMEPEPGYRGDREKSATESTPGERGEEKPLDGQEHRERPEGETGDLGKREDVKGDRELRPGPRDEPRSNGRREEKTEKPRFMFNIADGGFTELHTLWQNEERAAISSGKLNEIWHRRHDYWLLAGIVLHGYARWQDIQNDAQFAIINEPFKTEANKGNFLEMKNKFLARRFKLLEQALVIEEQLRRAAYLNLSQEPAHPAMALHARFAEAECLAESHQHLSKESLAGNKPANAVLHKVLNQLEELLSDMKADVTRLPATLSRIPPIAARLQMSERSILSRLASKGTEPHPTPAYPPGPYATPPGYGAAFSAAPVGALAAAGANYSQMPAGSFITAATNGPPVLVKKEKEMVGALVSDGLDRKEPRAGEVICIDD
Chain of UniProt Q5JTJ3 (Q5JTJ3 whole entry, looked up): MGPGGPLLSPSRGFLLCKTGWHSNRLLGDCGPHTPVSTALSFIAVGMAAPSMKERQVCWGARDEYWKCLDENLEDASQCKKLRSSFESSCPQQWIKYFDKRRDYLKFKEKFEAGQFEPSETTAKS
Chain of UniProt P12277 (P12277 whole entry, looked up): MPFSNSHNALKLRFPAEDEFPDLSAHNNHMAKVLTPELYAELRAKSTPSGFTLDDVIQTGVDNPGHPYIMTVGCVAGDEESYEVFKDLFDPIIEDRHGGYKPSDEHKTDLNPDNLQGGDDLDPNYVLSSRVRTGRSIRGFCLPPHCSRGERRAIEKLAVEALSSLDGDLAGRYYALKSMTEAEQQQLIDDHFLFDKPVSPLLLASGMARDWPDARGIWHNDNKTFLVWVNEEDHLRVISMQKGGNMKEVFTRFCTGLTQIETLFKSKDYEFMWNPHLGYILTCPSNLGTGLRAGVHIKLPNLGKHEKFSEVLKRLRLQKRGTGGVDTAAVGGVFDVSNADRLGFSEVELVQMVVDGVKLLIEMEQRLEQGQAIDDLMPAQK

| Target | log2 fold change [1] | log2 fold change [2] | log2 fold change [3] | log2 fold change [4] | log2 fold change (Nexturastat A) | log2 fold change (vemurafenib) | log2 fold change [5] | log2 fold change [6] | log2 fold change (givinostat) | log2 fold change (barasertib) |
| --- | --- | --- | --- | --- | --- | --- | --- | --- | --- | --- |
| CCM2 isoform 2 (UniProt Q9BSQ5) | -0.072 | -0.068 | -0.124 | -0.002 | 0.102 | 0.008 | 0.009 | 0.052 | -0.003 | -0.061 |
| CHCHD4 isoform 2 (UniProt Q8N4Q1) | 0.373 | 0.001 | 0.157 | -0.035 | -0.026 | -0.015 | 0.412 | -0.063 | 0.029 | -0.024 |
| COX6B1 (UniProt P14854) | -0.006 | -0.144 | 0.136 | 0.016 | -0.001 | 0.015 | -0.005 | -0.069 | -0.025 | 0.085 |
| CSTF2 (UniProt P33240) | -0.081 | 0 | 0.002 | -0.05 | 0.026 | 0.016 | -0.053 | 0.004 | -0.014 | -0.042 |
| CRTC2 (UniProt Q53ET0) | 0.055 | 0.055 | -0.051 | 0.017 | -0.03 | 0.039 | 0.031 | 0.103 | 0.181 | 0.062 |
| CHD3 isoform 3 (UniProt Q12873) | 0.03 | -0.035 | 0.016 | -0.077 | 0.056 | 0.113 | 0.138 | 0.081 | 0.226 | 0.046 |
| COMMD2 (UniProt Q86X83) | -0.014 | -0.051 | 0.007 | 0.035 | 0.022 | 0.023 | 0.159 | 0.019 | 0.11 | 0.053 |
| CNOT7 (UniProt Q9UIV1) | 0.046 | -0.043 | 0.075 | 0.014 | 0.048 | -0.068 | 0.053 | -0.011 | -0.026 | 0.004 |
| CPSF7 isoform 3 (UniProt Q8N684) | 0.015 | 0.001 | 0.014 | 0.012 | -0.003 | 0.018 | 0.007 | -0.016 | 0.01 | -0.044 |
| COA6 isoform 2 (UniProt Q5JTJ3) | -0.054 | -0.012 | 0.767 (active) | 0.036 | 0.007 | -0.041 | -0.009 | -0.089 | -0.02 | -0.042 |
| CHAMP1 (UniProt Q96JM3) | -0.003 | -0.018 | 0.005 | -0.012 | 0.011 | -0.01 | -0.011 | -0.003 | 0.032 | 0.027 |
| CHD4 isoform 2 (UniProt Q14839) | 0.011 | -0.028 | 0.062 | -0.014 | 0.087 | 0.068 | 0.116 | 0.101 | 0.154 | 0.121 |
| COPS3 (UniProt Q9UNS2) | -0.008 | -0.013 | 0.009 | 0.034 | -0.02 | 0.004 | 0.011 | -0.044 | -0.056 | 0.016 |
| CES2 isoform 4 (UniProt O00748) | -0.003 | -0.072 | 0.005 | -0.065 | 0.058 | -0.029 | -0.105 | 0.003 | 0.021 | 0.022 |
| CRKL (UniProt P46109) | -1.25 (active) | -0.029 | 0.014 | 0.019 | -0.003 | -0.018 | -0.009 | -0.024 | 0.009 | 0.01 |
| CHP1 (UniProt Q99653) | -0.048 | -0.016 | -0.112 | 0.021 | 0.016 | 0.141 | -0.042 | 0.008 | -0.035 | 0.009 |

| Target | log2 fold change [1] | log2 fold change [2] | log2 fold change [3] | log2 fold change [4] | log2 fold change (Nexturastat A) | log2 fold change (vemurafenib) | log2 fold change [5] | log2 fold change [6] | log2 fold change (givinostat) | log2 fold change (barasertib) |
| --- | --- | --- | --- | --- | --- | --- | --- | --- | --- | --- |
| CSNK2A2 (UniProt P19784) | -0.037 | 0.009 | 0.021 | 0.005 | 0.004 | 0 | 0.08 | -0.035 | 0.03 | 0.003 |
| CSNK2A1 (UniProt P68400) | -0.047 | -0.004 | -0.044 | 0.025 | 0.034 | 0.006 | 0.008 | -0.018 | -0.003 | -0.024 |
| CLUH, A0A494C0R8 | 0.008 | -0.077 | -0.02 | 0.124 | 0.068 | -0.121 | -0.072 | 0.016 | 0.092 | -0.043 |
| CALB1 (UniProt P05937) | -0.004 | 0.032 | 0.027 | 0.042 | -0.023 | 0.057 | 0.019 | 0.011 | -0.031 | 0.037 |
| CDC25B isoform 4 (UniProt P30305) | 0.203 | -0.022 | -0.008 | -0.004 | -0.039 | 0.054 | -0.077 | -0.352 | 0.032 | -0.044 |
| CLASP2 isoform 3 (UniProt O75122) | -0.032 | -0.01 | 0.013 | 0.012 | -0.006 | 0.089 | 0.061 | 0.029 | 0.013 | 0.066 |
| CETN3 (UniProt O15182) | 0.001 | 0.012 | -0.099 | -0.102 | -0.01 | -0.056 | -0.164 | -0.116 | 0.008 | 0.043 |
| CDKN2AIP (UniProt Q9NXV6) | 0.046 | -0.01 | -0.076 | 0.008 | 0.052 | 0.043 | -0.053 | 0.023 | 0.012 | -0.017 |
| CERT isoform 3 (UniProt Q9Y5P4) | 0.154 | -0.103 | -0.039 | -0.001 | -0.048 | 0.101 | 0.061 | 0.02 | -0.027 | -0.002 |
| CASTOR2 (UniProt A6NHX0) | -0.015 | -0.01 | 0.037 | 0.033 | -0.085 | 0.046 | -0.465 (active) | -0.021 | 0.041 | 0.01 |
| CKB (UniProt P12277) | 0.016 | -0.006 | -0.008 | 0.016 | -0.032 | 0 | 0.015 | -0.016 | -0.013 | -0.002 |
| COX15 (UniProt Q7KZN9) | 0.05 | 0.024 | 0.001 | 0.003 | -0.113 | 0.005 | 0.015 | -0.077 | -0.008 | 0.009 |
| CETN2 (UniProt P41208) | -0.015 | -0.016 | -0.146 | -0.071 | -0.188 | -0.008 | -0.335 (active) | -0.034 | -0.034 | -0.013 |
| CMTR1 (UniProt Q8N1G2) | -0.012 | -0.003 | -0.021 | 0.083 | -0.069 | 0.03 | 0.005 | -0.004 | -0.062 | 0.054 |
| CAMK2G isoform 6 (UniProt Q13555) | 0.048 | -0.055 | 0.131 | -0.011 | 0.094 | -0.026 | 0.11 | 0.15 | 0.025 | 0.065 |
| CASP2 (UniProt P42575) | 0.025 | 0.001 | 0.215 | 0.056 | 0.004 | 0.026 | 0.193 | 0.086 | 0.039 | 0.026 |
